The campaign covered roughly 3,300 compounds. About 50 (2%) were called active. Not all results are given here. Entries with a potency or affinity are not part of this list. Values without a mark were called inactive.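 The calls were made as follows: active = concentration giving half-maximal inhibition at or below 20 micromolar; inactive = half-maximal concentration above 20 micromolar, or not dose tested.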

The nature of the assay: cytotoxicity toward Jurkat T cells, primary screen, cell-based, Jurkat E6.1, NIH starter set (AID 364).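 Also: 100% = cells treated with 4 µM doxorubicin.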 To be noted: Jurkat E6.1 viability, ATP luminescence, 48 h; at 4 µM; active compounds read high.
Turning to `CN1CCN(c2c3c(c(C#N)c4nc5ccccc5n24)CCCC3)CC1`, the inhibition was 4.7%.

`CCOC(=O)C1Cc2c([nH]c3ccccc23)C(C)N1` (centres undefined): the inhibition was -10.3%.

On to `Cc1cc(NC(CC(C)C)C(=O)O)nc(Cc2ccccc2)n1` (centres undefined), for which the inhibition is 0.4%.

As for `CC1(C2(O)CC(c3ccccc3)ON2)CCCCC1` (centres undefined), the inhibition is 13.9%.

In the case of `CC1CN(C2CCN(S(=O)(=O)c3ccccc3)CC2)CC(C)O1` (centres undefined), the inhibition is 7.8%.

Consider `C(=N\n1cnnc1)/c1ccccn1`, for which the inhibition was -0.2%.

Regarding `Cc1cc(-c2cc(-c3ccc(Cl)cc3)nc(N)c2C#N)co1`, the inhibition was 7.7%.

With `CCOC(=O)CC(=O)CSc1nc(N)c(C#N)c(-c2ccc(Cl)cc2)c1C#N`, the inhibition is 9.6%.

`CC(=O)c1c(OCC(=O)O)ccc2c(C)cc(=O)oc12`: the inhibition was 6.9%.

With `c1ccc(CN2CCN(c3ncnc4c3[nH]c3ccccc34)CC2)cc1`, the inhibition was 28.5%.

Take `c1ccc2c(c1)[nH]c1c(N3CCSCC3)ncnc12`: the inhibition is 29.6%.

With `Cc1cc(=O)oc(C)c1C(=O)N1CCN(C)CC1`, the inhibition was -1%.

For the molecule `CN(C)CCCN1C(=O)C(O)=C(C(=O)c2cc3ccccc3o2)C1c1ccccc1` (centres undefined), the inhibition was 0%.

For `Nc1ccc2oc3ncccc3c(=O)c2c1`, the inhibition was -1.7%.

As to `CC(C)Oc1ccc(/C(O)=C2/C(=O)C(=O)N(CCN(C)C)C2c2ccco2)cc1` (centres undefined), the inhibition was 5.7%.

For the molecule `Fc1ccc2[nH]c3c(N4CCN(c5ccccc5)CC4)ncnc3c2c1`, the inhibition is 28.7%.

Regarding `Cc1ccc2[nH]c3c(N4CCN(Cc5ccc6c(c5)OCO6)CC4)ncnc3c2c1`, the inhibition was 18.7%.

Consider `COc1ccc2[nH]c3c(N4CCN(Cc5ccc6c(c5)OCO6)CC4)ncnc3c2c1`, for which the inhibition is -0.5%.

Consider `COc1cccc(N2CCN(c3ncnc4c3[nH]c3ccccc34)CC2C)c1` (centres undefined), for which the inhibition is 22.3%.

On to `N#CCCSCc1ccc(OCC(=O)O)cc1`, for which the inhibition is -5.7%.

As to `CCn1cc(C(=O)NCc2ccco2)c(=O)c2cc(F)c(N3CCN(C(=O)c4ccco4)CC3)cc21`, the inhibition was 7.2%.

On to `Cc1cc(C)n(C(=O)CNC(=O)c2cccs2)n1`, for which the inhibition was 2.3%.

On to `CCN(CC)C(=O)CSC1=C(C#N)C(c2ccco2)C(C(=O)OCCOC)=C(C)N1` (centres undefined), for which the inhibition was -2.1%.

Consider `N#CC1=C(SCc2ccccc2)NC2=C(C(=O)CCC2)C1c1ccc2c(c1)OCO2` (centres undefined), for which the inhibition is 13.1%.

Take `CCCCc1ccc(NC(=O)CSC2=C(C#N)C(c3ccco3)C3=C(CCCC3=O)N2)cc1` (centres undefined): the inhibition is -2.5%.

Consider `CCc1ccccc1NC(=O)CSC1=C(C#N)C(c2ccc(O)c(OC)c2)C2=C(CCCC2=O)N1` (centres undefined), for which the inhibition was -3.3%.

On to `COc1ccccc1NC(=O)C1=C(C)NC(SCC(=O)c2ccc(C)cc2)=C(C#N)C1c1ccco1` (centres undefined), for which the inhibition was -6.6%.

Take `Cc1ccc(NC(=O)CSC2=C(C#N)C(c3ccco3)C3=C(CCCC3=O)N2)cc1` (centres undefined): the inhibition is 6.6%.

With `CCc1ccc(NC(=O)CSC2=C(C#N)C(c3ccco3)C3=C(CCCC3=O)N2)cc1` (centres undefined), the inhibition is 3.5%.

Take `COCCOC(=O)C1=C(C)NC(SCC(=O)NC(C)(C)C)=C(C#N)C1c1ccco1` (centres undefined): the inhibition is 9.1%.

For `Cc1cc(CCC(=O)O)c(C)cc1CCC(=O)O`, the inhibition was -4.4%.

Regarding `NS(=O)(=O)c1ccc(-c2ccc(C=NC3CCS(=O)(=O)C3)o2)cc1` (centres undefined), the inhibition was 10.2%.

Turning to `O=C(C1CCCCC1)N1CCCn2c1nc1ccccc12`, the inhibition is 1.8%.

As for `O=C1C2CC=C(Cl)CC2C(=O)N1CNc1ccccn1` (centres undefined), the inhibition is -4.2%.

With `CCCOc1ccc(N2C(=O)CC(N(CCC)C(=O)CCC(=O)O)C2=O)cc1` (centres undefined), the inhibition was -0.8%.

On to `COc1cccc(/C(O)=C2/C(=O)C(=O)N(CCN(C)C)C2c2ccc(Br)cc2)c1` (centres undefined), for which the inhibition was -1.9%.

Take `CCOc1ccc(Br)cc1CC(=O)O`: the inhibition was 13.6%.

For `O=C(C(c1ccccc1)N1CCOCC1)N1CCOCC1` (centres undefined), the inhibition was -13.4%.

Consider `Cc1cc2c(c(=O)n1Cc1ccccn1)C(c1ccc3c(c1)OCO3)C(C#N)=C(N)O2` (centres undefined), for which the inhibition is -0.2%.

Take `CCCCCOc1ccc(Cl)cc1CN1CCOCC1`: the inhibition is -0.4%.

Regarding `COc1cccc(C2/C(=C(\O)c3ccc(OC)c(OC)c3)C(=O)C(=O)N2c2cc(C)on2)c1` (centres undefined), the inhibition is -14.4%.

Take `Cc1cc(C)nc(N(C#N)S(=O)(=O)c2ccccc2Cl)n1`: the inhibition is 1%.

Regarding `COc1ccc(NC(=O)CSC2=C(C#N)C(c3ccco3)C3=C(CCCC3=O)N2)c(OC)c1` (centres undefined), the inhibition is 1.6%.

Consider `COc1ccc(OC)c(NC(=O)CSC2=C(C#N)C(c3ccco3)C3=C(CCCC3=O)N2)c1` (centres undefined), for which the inhibition was 4.8%.

Turning to `Cc1c(N2C(=O)SC(CC(=O)O)C2=O)c(=O)n(-c2ccccc2)n1C` (centres undefined), the inhibition is -2.7%.

`CC(=O)C1(C)OC(N)=C(C#N)C(c2ccccc2)C1(C#N)C#N` (centres undefined): the inhibition was 5.6%.

Turning to `COc1ccc(N2C(=O)C3C(C2=O)C2C=CC3C23CC3)c(OC)c1` (centres undefined), the inhibition was 0.8%.

On to `COc1ccccc1NC(=O)Nc1nnc(C(C)C)s1`, for which the inhibition was 9.4%.

Consider `COc1ccc(OC)c(C2=Nn3c(nnc3C3CCCCC3)SC2)c1`, for which the inhibition is 5.2%.

On to `c1ccc(-c2nnc3n2N=C(c2ccc4c(c2)OCO4)CS3)nc1`, for which the inhibition was -6.9%.

With `CC(=O)[C@H]1[C@@H]2C(=O)N(c3cccc(Cl)c3)C(=O)[C@@H]2[C@H]2c3ccccc3C=CN21`, the inhibition is -1.9%.

With `CCOC(=O)CNS(=O)(=O)c1cc(-c2nn(C)c(=O)c3ccccc23)ccc1C`, the inhibition is 1.1%.

Regarding `C=C(C)CC1N(c2cccc(OC)c2)C(=O)[C@@H]2C(C(=O)O)[C@H]3C=C[C@@]12O3` (some centres undefined), the inhibition is 5.9%.

For `CCCCOc1ccc(C(=O)Nc2ccc(N3CCN(C(C)=O)CC3)cc2)cc1`, the inhibition is 6.7%.

On to `COc1ccc(C(=O)CSC2=C(C#N)C3(CCCCC3)C(C#N)=C(N)N2)cc1`, for which the inhibition was 4.2%.

For `N#CC1=C(N)NC(SCc2ccc(Cl)cc2)=C(C#N)C12CCCCC2`, the inhibition was 7.9%.

Consider `Cc1csc(SCCn2c(Br)nc3c2c(=O)[nH]c(=O)n3C)n1`, for which the inhibition is -4.7%.

Regarding `N#CC1=C(N)C(C#N)(C#N)[C@H](c2ccncc2)[C@H]2CN(C(=O)OCc3ccccc3)CC=C12`, the inhibition is 2.4%.

As to `O=C(CSc1nnc(-c2ccco2)c(-c2ccco2)n1)Nc1ccccc1`, the inhibition was 0.1%.

Consider `COCCOC(=O)c1c(C)nc(SCC(=O)Nc2ccc(C)cc2)c(C#N)c1-c1ccco1`, for which the inhibition is 13.5%.

Regarding `C=CCN(C)CCCNC(=O)/C=N/O`, the inhibition is 2.4%.

As to `CN(CCOC(=O)c1ccc2c(c1)OCCO2)Cc1ccccc1`, the inhibition was -9.3%.

Turning to `O=C(CC(c1ccco1)S(=O)(=O)c1ccccc1)c1ccc(F)cc1` (centres undefined), the inhibition is -1%.

As for `COc1cc(-c2nn3c(-c4cccnc4)nnc3s2)cc(OC)c1OC`, the inhibition is 3.2%.

As for `c1cncc(-c2nnc3sc(-c4ccco4)nn23)c1`, the inhibition is 7.6%.

Consider `Cc1c(NS(=O)(=O)c2cccc3nsnc23)c(=O)n(-c2ccccc2)n1C`, for which the inhibition is -5.3%.

Consider `CCN(CC)CCN1C(=O)C(O)=C(C(C)=O)C1c1ccc(OC)c(OC)c1` (centres undefined), for which the inhibition is -15.9%.

As for `Cn1c(=O)cc(NCc2ccccc2)[nH]c1=O`, the inhibition is -8.6%.

As to `Cc1ccc2cc(CNC(C)(C)C)c(=O)[nH]c2c1`, the inhibition was 7.6%.

Regarding `CCc1c(C)c(C#N)c2nc3ccccc3n2c1-n1nc(C)cc1C`, the inhibition was -5.3%.

As for `COCc1cc(C)nc(SCC(=O)Nc2ccc(C)c(C)c2)c1C#N`, the inhibition is -5.4%.

Regarding `CCc1nc2c(sc3nc(N4CCOCC4)c4c(c32)CC(C)(C)OC4)c(=O)o1`, the inhibition is -2%.

With `CN(C)CCCN1C(=O)C(=O)/C(=C(/O)c2ccccc2)C1c1ccccn1` (centres undefined), the inhibition was 8.4%.

In the case of `Cc1cccc(-c2nnc3n2N=C(c2ccccc2)CS3)c1`, the inhibition is 13.9%.

`CCOc1ccc(C2=Nn3c(nnc3-c3ccccn3)SC2)cc1`: the inhibition is 2.6%.

As to `CCOc1ccc(-c2nnc3sc(-c4ccccc4OC)nn23)cc1`, the inhibition was 1.2%.

`COc1ccc(C2=Nn3c(nnc3-c3cccnc3)SC2)cc1OC`: the inhibition was -8.2%.

Regarding `CCOc1ccc(C2=Nn3c(nnc3-c3cccnc3)SC2)cc1`, the inhibition was 2.1%.

Consider `COc1ccc(C2=Nn3c(nnc3-c3ccccn3)SC2)cc1OC`, for which the inhibition is 2.3%.

Turning to `COc1ccc(OC)c(C2=Nn3c(nnc3-c3ccco3)SC2)c1`, the inhibition was -10.8%.

As for `c1ccc(C2=Nn3c(nnc3-c3ccccn3)SC2)cc1`, the inhibition was -9.2%.

Consider `CC1(C)CC(=O)C2=C(C1)N(CC1CCCO1)C(=O)C2(O)C(F)(F)F` (centres undefined), for which the inhibition was 7.7%.

With `COc1ccc(-c2nc3n(n2)C(=O)CC(c2ccco2)S3)cc1` (centres undefined), the inhibition is -1.6%.

As to `Cc1cc(NCC2CCCO2)n2c(nc3ccccc32)c1C#N` (centres undefined), the inhibition is 15.2%.

`CCOC(=O)NC(Nc1sc2c(c1C(N)=O)CCCC2)(C(=O)OCC)C(F)(F)F` (centres undefined): the inhibition is 2.5%.

Turning to `CC(C)c1cc(NCCN2CCOCC2)n2c(nc3ccccc32)c1C#N`, the inhibition is 14.6%.

For `O=P(Cc1nnco1)(c1ccccc1)c1ccccc1`, the inhibition was 1%.

Regarding `CC(=O)Oc1ccccc1C1OCCN1C(C)=O` (centres undefined), the inhibition is -17.2%.

On to `Cc1ccc2nc(C(F)(F)F)c(C#N)c(N)c2c1`, for which the inhibition is 11.8%.

Consider `C/C(NC(=O)c1ccccc1F)=C1\C(=O)C[C@@H]2[C@H]1C2(C)C`, for which the inhibition was -12.7%.

With `Cc1ccc(S(=O)(=O)NC(=O)NCc2ccc3c(c2)OCO3)cc1`, the inhibition is 7.5%.

In the case of `CCN=C1SC(C(=O)Nc2ccc(Cl)c(Cl)c2)CC(=O)N1CC` (centres undefined), the inhibition is -3.4%.

With `O=C(OCCN1CCOCC1)c1ccc(OCCN2CCOCC2)cc1`, the inhibition was -3.3%.

Take `Cn1c(/C(C#N)=C/Nc2ccccn2)nc2ccccc21`: the inhibition was -8.5%.

Usually inhibition stands for the drop in the measured response relative to a control, in per cent.

(Values after PubChem BioAssay AID364 (The Scripps Research Institute Molecular Screening Center, 2006).)
